Reference: PubChem BioAssay (EPA / NIEHS)
Calls of active or inactive are those of the source. How the source made its calls: active means hit-call score of the fitted dose curve at least 0.9, where 1 is the maximum; inactive means score below 0.9.

The compounds below were run on CYP3A5 (gene 1577) (assay: LTEA_HepaRG_CYP3A5: Life Technologies and Expression Analysis (LTEA) Assay for CYP3A5 using HepaRG (AID 2283493)). Settings: mRNA level, 48 h; actives raise or lower the signal.
Summary of the method: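 mRNA levels were quantified by qRT-PCR on Fluidigm arrays and normalized to three housekeeping genes. Differentiated HepaRG cells received 48 h exposure (top 100 uM, half-log steps, 0.5% DMSO vehicle, duplicate); bidirectional fitting versus DMSO.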

SMILES | AC50 | outcome
COc1cc2c(c(OC)c1OC)-c1ccc(OC)c(=O)cc1[C@@H](NC(C)=O)CC2 | 0.0995 µM (active) | 
CCn1nc(C)c2c1C(=O)NCC(c1ccc(O)cc1)=N2 |  | inactive
CCCCCCCCCC |  | inactive
NC(=O)NN=Cc1ccc([N+](=O)[O-])o1 |  | inactive
OC(Cn1cncn1)(Cn1cncn1)c1ccc(F)cc1F |  | inactive
OCc1ccccc1 |  | inactive
NNC(=O)c1ccncc1 |  | inactive
CC(C)CCCCCCOC(=O)C1CCCCC1C(=O)OCCCCCCC(C)C (stereo not given) |  | inactive
CC(C)C(=O)Nc1ccc([N+](=O)[O-])c(C(F)(F)F)c1 |  | inactive
NC(=O)N(O)[C@@H]1COc2cc(OCc3ccccc3)ccc21 |  | inactive
NC(N)=O |  | inactive
COCc1nnc(-c2ccc[n+]([O-])c2)n1-c1c(Cl)c(Cl)cc2[nH]c(=O)c(=O)[nH]c12 |  | inactive
OC[C@H]1O[C@@H]2O[C@H]3[C@H](O)[C@@H](O)[C@@H](O[C@H]4[C@H](O)[C@@H](O)[C@@H](O[C@H]5[C@H](O)[C@@H](O)[C@@H](O[C@H]6[C@H](O)[C@@H](O)[C@@H](O[C@H]7[C@H](O)[C@@H](O)[C@@H](O[C@H]1[C@H](O)[C@H]2O)O[C@@H]7CO)O[C@@H]6CO)O[C@@H]5CO)O[C@@H]4CO)O[C@@H]3CO |  | inactive
CC(C)CC(C)O (stereo not given) |  | inactive
CCCCN1C(=O)[C@@H]([C@H](O)C2CCCCC2)NC(=O)C12CCN(Cc1ccc(Oc3ccc(C(=O)O)cc3)cc1)CC2 | 1.9 µM (active) | 
CC(C)c1nnc2ccc(-c3ocnc3-c3cc(F)ccc3F)cn12 |  | inactive
CNC(C)=O |  | inactive
C=CN1CCCC1=O |  | inactive
CCCCCCCCN(C)C |  | inactive
CCCCCCOC(=O)CC(CC(=O)OCCCCCC)(OC(=O)CCC)C(=O)OCCCCCC |  | inactive
CCc1cccc(CC)c1N |  | inactive
O=C1CN(N=Cc2ccc([N+](=O)[O-])o2)C(=O)N1 |  | inactive
CCCC(CCC)C(=O)O |  | inactive
Cc1ncc([C@@H](CCCCCCc2ccc3c(n2)NCCC3)CC(=O)O)cn1 |  | inactive
CCN(CC)C(=S)SSC(=S)N(CC)CC |  | inactive

What follows are compounds tested on Fatty Acid-Binding Protein 1 (FABP1), FABP1 (gene 2168) (assay: LTEA_HepaRG_FABP1: Life Technologies and Expression Analysis (LTEA) Assay for Fatty Acid-Binding Protein 1 (FABP1) using HepaRG (AID 2283494)). Settings: mRNA level, 48 h; actives raise or lower the signal.
Summary of the method: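 FABP1 expression by TaqMan qRT-PCR, normalised to three housekeeping genes, in HepaRG cells after 48 h chemical treatment. Eight-point half-log series topping at 100 uM in 0.5% DMSO, duplicates; gain or loss fitted relative to vehicle.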

SMILES | AC50 | outcome
COc1cc2c(c(OC)c1OC)-c1ccc(OC)c(=O)cc1[C@@H](NC(C)=O)CC2 | 0.106 µM (active) | 
CCn1nc(C)c2c1C(=O)NCC(c1ccc(O)cc1)=N2 |  | inactive
CCCCCCCCCC |  | inactive
O=C(O)c1ccc2c(c1)nc(C(=O)NC1CCN(C3CC3)CC1)n2Cc1cc(-c2ccc(Cl)s2)on1 |  | inactive
Nc1ccn([C@@H]2O[C@H](CO)[C@@H](O)[C@@H]2O)c(=O)n1 |  | inactive
NC(=O)NN=Cc1ccc([N+](=O)[O-])o1 | 25.7 µM (active) | 
OC(Cn1cncn1)(Cn1cncn1)c1ccc(F)cc1F |  | inactive
OCc1ccccc1 |  | inactive
NNC(=O)c1ccncc1 |  | inactive
CCc1ccc(O)c(C(C)(C)C)c1 |  | inactive
CCOC(N)=O |  | inactive
CC(C)CCCCCCOC(=O)C1CCCCC1C(=O)OCCCCCCC(C)C (stereo not given) |  | inactive
c1ccc(C(O[C@@H]2CCCN(CCc3ccc4c(c3)OCO4)C2)c2ccccc2)cc1 | 79.1 µM (active) | 
CC(C)C(=O)Nc1ccc([N+](=O)[O-])c(C(F)(F)F)c1 | 37.9 µM (active) | 
NC(=O)N(O)[C@@H]1COc2cc(OCc3ccccc3)ccc21 |  | inactive
O=c1[nH]cnc2c1ncn2[C@H]1CC[C@@H](CO)O1 |  | inactive
NC(N)=O |  | inactive
COCc1nnc(-c2ccc[n+]([O-])c2)n1-c1c(Cl)c(Cl)cc2[nH]c(=O)c(=O)[nH]c12 |  | inactive
OC[C@H]1O[C@@H]2O[C@H]3[C@H](O)[C@@H](O)[C@@H](O[C@H]4[C@H](O)[C@@H](O)[C@@H](O[C@H]5[C@H](O)[C@@H](O)[C@@H](O[C@H]6[C@H](O)[C@@H](O)[C@@H](O[C@H]7[C@H](O)[C@@H](O)[C@@H](O[C@H]1[C@H](O)[C@H]2O)O[C@@H]7CO)O[C@@H]6CO)O[C@@H]5CO)O[C@@H]4CO)O[C@@H]3CO |  | inactive
CC(C)CC(C)O (stereo not given) |  | inactive
CCCCN1C(=O)[C@@H]([C@H](O)C2CCCCC2)NC(=O)C12CCN(Cc1ccc(Oc3ccc(C(=O)O)cc3)cc1)CC2 | 2.84 µM (active) | 
CC(C)c1nnc2ccc(-c3ocnc3-c3cc(F)ccc3F)cn12 | 52.6 µM (active) | 
CNC(C)=O |  | inactive
OCCNCCO | 45.6 µM (active) | 
C=CN1CCCC1=O |  | inactive
